Screens: PubChem, Broad Institute
FGF22 binding-1 – binders of human FGF22 protein, primary screen, FGF22 synaptogenesis inhibitor project, biophysical, thermal shift, single point; 340,000 tested, 1.5% active; recombinant FGF22 thermal shift, SYPRO orange fluorescence; percent of sucrose octasulfate shift, DMSO zero; activity (Tm shift, normalised), % at 9.99 µM; Fibroblast growth factor 22 (Homo sapiens), Q9HCT0; AID 651658, 2012;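 active means mean Tm shift, scaled 0 neutral to 100 positive control, at about 1.3% or above, every replicate too, limit read from the data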
Target sequence (Q9HCT0 whole entry, looked up): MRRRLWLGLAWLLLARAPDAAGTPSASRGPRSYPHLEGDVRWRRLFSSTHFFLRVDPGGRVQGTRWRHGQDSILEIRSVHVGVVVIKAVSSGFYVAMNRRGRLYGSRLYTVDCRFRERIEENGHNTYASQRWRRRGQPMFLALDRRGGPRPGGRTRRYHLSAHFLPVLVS
F508del corr – F508del CFTR correction, initial screen, CFBE line, single point; CFBE cells, YFP halide quenching; stimulated with forskolin plus potentiator P3; % fluorescence drop versus neutral controls; activity (quench increase), % at 7.58 µM; 350,000 tested, 0.36% active; AID 720511, 2013;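 active means mean added fluorescence quench of at least 8% versus neutral control, with both replicates also reaching 8%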;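 further: cells transiently co-express mutant CFTR-F508del with the halide-sensitive YFP; corrector assay measuring rescue of mutant channel to the surface after 24 h compound exposure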
Vif inh – HIV Vif self-association inhibitors, primary screen, imaging, HEK293T, single point; HEK293T cells, Vif self-association by quenched fluorescence, 24 h; AID 602346, 2012; 340,000 tested, 0.35% active; inhibition, % at 7.49 µM; in the data active means inhibition above about 50%, passing the limit was not always enough
FGF22 binding-2 – binders of human FGF22 protein, dose response, FGF22 synaptogenesis inhibitor project, biophysical, thermal shift, cherry-pick retest; recombinant FGF22 thermal shift, SYPRO orange fluorescence; 1,000 tested, 2% active; shares compounds with FGF22 binding-1; thermal shift activity, °C (ΔTm) at 38 µM;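 active means fitted rise in melting shift crosses a set limit at or below the top valid dose tested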
FGF22 TSA – binders of human FGF22 protein, dose response, FGF22 synaptogenesis inhibitor project, biophysical, thermal shift, dry powder; shares compounds with FGF22 binding-1; Thermal shift assay, SYPRO orange, melting temperature shift; Tm shift (activity), % at 38 µM; 50 tested, under 10 active; AID 743017, 2013;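 active means compounds whose fitted dose curve of melting temperature shift rises past a set threshold within the tested doses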
TSA no protein – compound-only thermal shift signal without protein, dose response, artefact control for FGF22 binder project, biochemical, cherry-picked samples, RT-PCR instrument; shares compounds with FGF22 binding-1; AID 743019, 2013; compound-only SYPRO orange thermal shift counter-screen, no protein; 1,000 tested, 2% active; AC50, µM (highest dose often 38 µM);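 active means rising signal whose fitted curve reaches the 0.54 level within the top valid dose, showing a melting point, actives reach about 13 µM in these data; inactive means the rest, including activity in the opposite direction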; further: value is where the raw curve crosses a fixed level and not half-maximal
* marks the source's active call; other numbers are inactive results; i = inactive; . = no result shown; [ ] = remark or other dose. Only some compounds are listed: those with a hit (about 1.7% of all), similar ones and a draw of the others.

SMILES | FGF22 binding-1 | F508del corr | Vif inh | FGF22 binding-2 | TSA no protein | others
CN1c2ccc(Br)cc2[C@H]2[C@H](CCN2C(=O)c2ccc(F)cc2)[C@H]1CO | -0.3 | -0.2 | . | . | .
CC(C)C(C(=O)NCc1ccccc1)N(CC1CCCO1)C(=O)CNS(=O)(=O)c1ccccc1 (configuration not stated) | 0.4 | 1.0 | 8.7 | . | .
CN1C(=O)c2cc(NC(=O)c3ccccc3Cl)ccc2OC[C@@H]2O[C@@H](CC(=O)NCC(F)(F)F)CC[C@H]21 | 36.0* | . | . | 0.101 | i
COc1cc(OC)cc(C(=O)Nc2ccc(S(=O)(=O)Nc3nc(C)cc(C)n3)cc2)c1 | 1.4* | 0.6 | 3.4 | 0.05 | i
COc1ccc(N2C(=O)C(CC(=O)Nc3ccccc3)N(Cc3ccc4c(c3)OCO4)C2=O)cc1 (configuration not stated) | 1.4* | 1.0 | 8.2 | 0.043 | i
CN(C)C(=O)[C@H]1[C@H](CO)[C@H]2Cn3c(ccc(-c4cccnc4)c3=O)[C@H]2N1Cc1ccccc1F | -0.1 | 0.4 | . | . | .
O=C(CSc1nnc(COc2ccc(Cl)cc2)o1)N1CCCC1 | 0.5 | -0.1 | -4.9 | . | .
C[C@@H]1CN([C@H](C)CO)S(=O)(=O)c2ccc(C3=CCCCC3)cc2O[C@H]1CN(C)C(=O)CN(C)C | 1.2* | -0.7 | . | 0.223[42 µM] | i
Cc1ccccc1N=Nc1ccc(O)c2ncccc12 | 0.0 | . | -1.0 | . | .
COc1cccc(NC(=O)CN(C)C(=O)c2ccc(N3CCCCC3)c([N+](=O)[O-])c2)c1 | 2.1* | 1.4 | -0.1 | 0.304 | i
OCc1cn(-c2ccccc2)nc1-c1cc2ccccc2o1 | 0.2 | -4.6 | -7.1 | . | .
CCS(=O)(=O)N1CC(=O)N2[C@@H](CO)[C@H](c3ccc(C#CCC(C)C)cc3)[C@@H]2C1 | 0.8 | 2.6 | . | . | .
COCC#Cc1ccc2c(c1)O[C@H](CN(C)C(=O)CN(C)C)[C@H](C)CN([C@H](C)CO)S2(=O)=O | 0.0 | -0.2 | . | . | .
O=[N+]([O-])c1ccc(/C=N/Nc2nc(NCc3ccccc3)nc(N3CCOCC3)n2)cc1 | 42.4 | -2.1 | -5.1 | . | .
COc1ccc(-c2ccc3c(c2)[C@@H]2[C@@H](CCN2C(=O)C2CCOCC2)[C@H](CO)N3C)cc1 | -0.5 | 0.1 | . | . | .
CCC(=O)N[C@@H]1CC[C@H](CC(=O)NCCN2CCCCC2)O[C@H]1CO | -0.1 | -0.6 | . | . | .
CCCC(=O)Nc1ccc2c(c1)OC[C@H](C)N(CC1CCCC1)C[C@H](C)[C@@H](OC)CN(C)C2=O | -0.2 | -0.8 | . | . | .
CCOc1ccc(C(=S)N2CCOCC2)cc1OC | . | . | 5.4 | . | .
CS(=O)(=O)N1[C@@H](C#N)[C@@H](c2ccccc2-c2ccccc2)[C@@H]1CO | -0.2 | 3.0 | . | . | .
CCCN1C(=O)/C(=C/c2ccc(OCC(=O)OCC)cc2)NC1=S | 0.0 | -2.6 | -7.1 | . | .
C/C=C/c1cnc2c(c1)C(=O)N([C@@H](C)CO)C[C@@H](C)[C@@H](CN(C)Cc1ccncc1)O2 | 0.2 | -0.6 | . | . | .
CC=Cc1ccc2n(c1=O)C[C@H]1[C@H](CO)[C@@H](C(=O)NC3CCCCC3)N(CCC)[C@@H]21 (mixture of isomers) | . | 3.0 | . | . | .
O=C(N/N=C/c1cccc(Oc2ccccc2)c1)c1cccc(O)c1 | 1.5* | -3.7 | -1.9 | 0.029 | i | FGF22 TSA=0.0
O=C(C1CCC1)N1CC2(C1)[C@@H](c1ccccc1)[C@@H](CO)N2CCC(F)(F)F | . | 1.7 | . | . | .
COc1ccc(S(=O)(=O)N(C)C[C@@H]2OCCCC[C@@H](C)Oc3ccc(NS(=O)(=O)c4ccccc4)cc3C(=O)N([C@@H](C)CO)C[C@@H]2C)cc1 | -0.4 | 1.7 | . | . | .
SMILES | FGF22 binding-1 | F508del corr | Vif inh | FGF22 binding-2 | TSA no protein | others
COCC#Cc1ccc2c(c1)O[C@@H](CN(C)C(=O)c1ccccc1)[C@H](C)CN([C@H](C)CO)S2(=O)=O | -0.6 | -0.2 | . | . | .
CCCCNC(=O)C1c2cc(OC)c(OC)cc2C(=O)N(C)C1c1cccs1 (configuration not stated) | 3.6* | 5.2 | 0.3 | -0.059 | i
Cc1ccc(C(=O)Nc2nc(=O)n(C(=O)C3CC3)s2)cc1 | 1.3* | 1.9 | -7.3 | -0.088 | i
C=CCN(C(=O)c1csnn1)C(C(=O)NCc1ccccc1)c1ccccc1F (configuration not stated) | -0.8 | 0.0 | -2.1 | . | .
O=S(=O)(/N=C(/Nc1nccs1)c1ccc(F)cc1)c1ccccc1 | 37.9* | -1.9 | -6.2 | -0.062 | i
COc1ccc(C2=NN(c3ccccc3)C(c3cn(CCC(=O)O)nc3-c3ccccc3)C2)cc1 (configuration not stated) | 2.3* | -0.4 | 1.3 | 0.065 | i
O=C(c1ccc2c(c1)OCO2)N1CC2(C1)[C@H](c1ccccc1)[C@@H](CO)N2C(=O)C1CCCC1 | . | 1.1 | . | . | .
O=C(CCc1c[nH]c2ccccc12)Nc1ccc(Nc2cccnc2)cc1 | 2.0* | -0.4 | . | -0.069 | i
O=C(Cc1ccccc1)N1CC[C@@H]2[C@H]1c1cc(C#Cc3ccccc3)ccc1N[C@@H]2CO | -0.6 | 1.5 | . | . | .
O=C(Nc1ccccc1)Nc1ccc2nnsc2c1 | 2.1* | -2.6 | -17.9 | 0.273 | i
O=C(NC1Cc2ccccc2C1)[C@@H]1[C@@H](CO)[C@@H]2Cn3c(cccc3=O)[C@@H]2N1C(=O)C1CC1 | -0.2 | -2.3 | . | . | .
COC(=O)c1c(NC(C)=O)sc(C(=O)Nc2ccccc2)c1C | 42.8 | -0.7 | 14.4 | . | .
COc1ccc(/C(O)=C/C(=O)C(=O)NNC(=O)c2ccccc2)cc1 | 28.9* | -3.0 | -0.6 | 0.091 | i
O=[N+]([O-])c1ccc(Cl)c(S(=O)(=O)Nc2ccc(S(=O)(=O)N3CCOCC3)cc2)c1 | 2.2* | -2.4 | 10.5 | 0.155 | i
CCOc1ccccc1C1CC(=O)Nc2cc3c(cc21)OCO3 (configuration not stated) | . | . | -4.1 | . | .
O=C(C[C@@H]1CC[C@@H]2[C@H](COC[C@@H](O)CN2S(=O)(=O)c2cccc(F)c2)O1)Nc1ccc(-c2ccccc2)cc1 | 1.8* | -1.6 | . | 0.07[42 µM] | i
O=C(N[C@H]1CC[C@H](CCNS(=O)(=O)c2ccccc2)O[C@@H]1CO)c1cnccn1 | -0.1 | 4.2 | . | . | .
